Source: PubChem
WT yeast gro inh – growth inhibition of WT strain, primary screen, mitochondrial fusion inhibitor project, WT and mutant strains, chemical genetic. mitochondrial fusion phenotypic screen. 190,000 tested, 2.1% active. inhibition, % at 10 µM; in the data active = inhibition above about 58%; tested in S. cerevisiae
Autophagy mod – autophagy modulators in MEF cells, primary screen, imaging, high-content, MEF GFP-LC3. calls only at 10 µM (by protocol). 190,000 tested, 0.98% active. MEF GFP-LC3 puncta imaging; test concentration mostly 10 µM;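 active = percentage of spot-positive cells more than 3 SD above its plate mean, without a fluorescence outlier flag or 80% toxicity; inconclusive = no clear call, values can overlap the other calls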;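 note: spot-positive cell cutoff set from DMSO-treated cells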
L major viab – Leishmania major promastigote growth inhibition, primary screen; inhibition, % at 10 µM; AID 1063, 2008; Leishmania major promastigotes, resazurin fluorescence viability; 200,000 tested, 9% active; in the data active = inhibition above about 50%;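 note: promastigotes grown with compound for 44 hours at 28 °C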
Insulin prom up – insulin promoter activators in MIN6 cells, imaging, high-content screening, mouse beta cells | MIN6 insulin promoter-GFP reporter; hits give high values | 190,000 tested, 0.3% active | z-score at 5 µM | AID 1625, 2009;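 active = z-score above 3 at 5 µM with at least 500 cells counted in the well; inconclusive = wells under 500 cells, flagged as cytotoxic or low count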
INS promoter inh – inhibitors of insulin promoter-driven GFP, primary screen, imaging, TRM-6 cells (human fetal islet line), eGFP reporter, cell count. inhibition, % at 2 µM. 130,000 tested, 0.9% active. reporter expression induced with tamoxifen. AID 1273, 2008;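 active = inhibition above the mean plus 3 SD, with well images judged a real hit on visual review, cut at about 60% in these data, passing the limit was not always enough; inconclusive = inhibition over the cutoff but images rejected on review; inactive = inhibition not above the cutoff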
The depositor's hits bear a star; i = inactive; ? = inconclusive; · = no result shown; + = active, no number. This is a sample that favours compounds with a hit; in the whole collection about 11% have one here.

SMILES	WT yeast gro inh	Autophagy mod	L major viab	Insulin prom up	INS promoter inh
CCCC/C(O)=C1\C(=O)CCCC1=NCCc1c(C)[nH]c2ccc(OC)cc12	·	·	·	0.22	·
c1ccc(C2=NNC(=NC3CC3)SC2)cc1	30	i	-5	-0.43	-7
CCOC(=O)c1oc2cc(O)ccc2c(=O)c1-c1ccccc1OC	8	i	-1	-0.16	-19
Clc1ccc(C2=Nn3c(nnc3-c3n[nH]c4c3CCC4)SC2)cc1	29	+	58*	-0.75	-108
NC(=O)c1ccsc1NC(=O)COC(=O)C1CC2CCCC(C1)C2=O (centres undefined)	·	·	·	0.17	·
CCN(C=NC1=NN(c2cccc(C(F)(F)F)c2)CC1)CC	23	i	13	-0.47	62*
COC(=O)COc1ccc(-n2cnnn2)cc1	0	i	-2	-0.67	·
C=C(C)[C@@H]1CC=C(C(=O)O)CC1	·	·	·	0.58	·
Cc1cc(C)n(-c2ccc(Cl)c(C(=O)Nc3cc(C(F)(F)F)ccc3Cl)n2)n1	3	i	0	-0.34	·
Nc1nc2n(n1)C(c1cccc(Br)c1)CC(c1ccccc1)N2 (centres undefined)	-5	·	78*	0.61	·
O=c1[nH]c(C2CCN(S(=O)(=O)c3ccccc3)CC2)nc2c1nnn2Cc1ccccc1	0	i	-7	-0.33	·
COc1ccc(C2=NN(C(=O)CSc3ncccn3)C(c3cccc(OC)c3OC)C2)cc1 (centres undefined)	-11	i	79*	-0.45	27
CC1CN(C2CCN(S(=O)(=O)c3ccccc3)CC2)CC(C)O1 (centres undefined)	-33	i	81*	0.21	33
Cc1ccc(CN(Cc2ccccc2)C(=S)Nc2ccccc2C)o1	3	i	-2	-1.6	-33
CSc1cccc(NC(=O)CN(c2cc(C)ccc2C)S(C)(=O)=O)c1	1	i	19	0.1	-40
CC1CCCN(C/C=C/c2ccccc2[N+](=O)[O-])C1 (centres undefined)	-4	i	88*	0.12	·
O=C(CCl)N(c1ccccc1)C1CCCCC1	-5	?	89*	-5.8	i
COC(=O)N1CCN(CCc2ccccc2)CC1	4	i	97*	0.9	·
NNC(=S)NCCc1ccccc1	23	i	-1	-0.54	12
CC1(C)Cc2c(ccc3ccccc23)C2=C(C(=O)N3CCCC3)C(=O)C(=O)N21	11	i	-3	-0.01	27
O=C(NCC(c1ccco1)N1CCN(c2ccc(F)cc2)CC1)OCc1ccccc1 (centres undefined)	38	i	3	-0.58	·
COc1ccc(C2CC(=O)C3=C(C2)Nc2ncnn2C3c2ccccc2)cc1 (centres undefined)	15	i	91*	0.37	-31
O=C(c1ccc(Cl)cc1)N1CCC(c2nc(-c3cccs3)no2)CC1	2	i	87*	-1.1	·
CSC1=NCCN1C(=O)c1c(-c2c(F)cccc2Cl)noc1C	·	·	·	-0.2	·
C/C(=N/N=C/c1ccc(N(C)C)cc1)c1ccccc1	-2	i	80*	0.38	0
SMILES	WT yeast gro inh	Autophagy mod	L major viab	Insulin prom up	INS promoter inh
Nc1nonc1C(=O)NCCNCc1c(OCc2ccccc2F)ccc2ccccc12	19	i	8	·	-277
O=C1NC(=O)/C(=C/c2cccc([N+](=O)[O-])c2)N1	·	·	·	-0.29	·
CC(=O)/C(=C/Nc1ccc(Oc2ccccc2)cc1)c1ccccc1	61*	i	-6	-0.29	-20
O=C(NNC1=NCCC1)C1CC1	-14	i	0	0.11	46
O=C(CSc1c2c(nc3cc(Cl)ccc13)CCCC2)NCCCN1CCOCC1	2	i	32	-1.5	-24
COc1ccc(NC2c3ccccc3C(=O)N2Cc2ccccc2Cl)cc1OC (centres undefined)	·	·	·	0.41	·
O=C(CSc1ccc(-c2ccccn2)nn1)N1CCCc2ccccc21	23	i	-2	-0.73	·
Cc1ccc(C)c(OCC(=O)Nc2ccc3c(c2)OCO3)c1	-3	i	82*	0.45	·
Cc1cc2c(c(=O)o1)C(c1ccc([N+](=O)[O-])o1)C(C#N)=C(N)O2 (centres undefined)	·	·	·	1.6	·
COc1ccc(C(=O)Nc2ccccc2C(N)=O)cc1	40	i	0	-0.08	47
Cc1cccc(C)c1NC(=O)CSc1nnc(-c2ccco2)c(-c2ccco2)n1	5	i	83*	0.76	-58
CCCN(CCO)Cc1cccc(Oc2ccccc2)c1	-2	i	97*	0.6	0
COC(=O)C1=C(C)N(c2cc(C)cc(C)c2)/C(=C/c2ccc(O)cc2)C1=O	-5	i	99*	0.19	0
O=C(COc1ccc(Br)cc1CNCCCN1CCOCC1)Nc1ccccc1	-13	i	91*	-0.12	·
O=C(NCCC1=CCCCC1)C1CCN(C(=O)c2ccc(Br)cc2)CC1	-1	i	-1	-0.15	·
Cc1ccc(/C=N/Nc2ccc3ccccc3n2)o1	54	i	63*	-3.2	·
O=C(CSc1nnc(CCc2nc3ccccc3[nH]2)n1-c1ccccc1)NCc1ccccc1	24	i	0	·	27
CCCCc1c(C)c(C#N)c2[nH]c3ccccc3n2c1=O	39	i	65*	-0.52	53
CCOC(=O)c1cc(-c2ccccc2)sc1NC(=O)C(C)OC(=O)c1cccnc1Cl (centres undefined)	-9	i	0	·	36
Nc1nn2cc(-c3ccccc3)nc2c2ccccc12	44	i	87*	-0.54	·
N#Cc1sc2nc(-c3ccccc3)cc(C(F)(F)F)c2c1N	3	+	2	·	-100
c1ccc(-c2nc(-c3cccnc3)n[nH]2)cc1	5	i	-2	-0.34	-6
CSCCC(NC(=O)c1cccc(C)c1)C(=O)OCC(=O)NC(=O)c1cccn1C (centres undefined)	16	i	-1	0.26	·
CCOC(=O)N1CCN(C(=O)C2c3cc(OC)c(OC)cc3C(=O)N3CCc4ccccc4C23)CC1 (centres undefined)	1	i	-4	·	80*
CCOC(=O)N1CCC(Nc2ncnc3c2cnn3-c2ccc(Cl)cc2)CC1	14	i	-4	-0.08	-93
COc1ccc(C2c3c(ncn(CCN4CCOCC4)c3=N)Oc3ccc4ccccc4c32)cc1OC (centres undefined)	4	i	100*	-0.81	-18
COc1ccc(/C=N/n2cnc3c([nH]c4ccccc43)c2=O)cc1COc1ccccn1	10	i	7	·	50
Cc1ccc(/C=C/C(=O)N2CCC(Cc3ccccc3)CC2)cc1	67*	i	43	0.38	25
Cc1ccc(C(OCC(O)CN2CCCCC2CO)c2ccccc2)cc1 (centres undefined)	-17	i	84*	·	·
O=C(O)c1ccc(NC(=S)Nc2ccccc2)cc1	3	i	91*	-0.45	8
